SMILES strings stand for the structures. The whole screen tested about 360,000 compounds, of which about 7,300 (2%) were called active. The sample holds actives, similar compounds and a random draw of the others, so the mix is not that of the screen. Rule as the data show it: active = inhibition above about 50%; inactive = the rest.

The term inhibition denotes the relative decrease from the control value, in per cent.

The experiment in a line: blockers of TWEAK-induced Fn14 reporter activity – luciferase reporter cells, uHTS, primary screen (AID 1159606). Conditions: TWEAK-stimulated Fn14 reporter cells, luciferase luminescence, 8 h; at 10 µM; hits give high values. In general terms: A reporter such as luciferase makes a cellular process visible.
For `CCOc1ccccc1Oc1cn[nH]c1-c1ccc(OC)cc1O`, the inhibition was 33.5% (inactive).

Take `O=C(NCc1cccc(C(F)(F)F)c1)c1cccc(S(=O)(=O)N2CCN(Cc3ccccc3)CC2)c1`: the inhibition is 15.4% (inactive).

Consider `Cc1ccn2c(-c3csc(Nc4ccc(C(=O)O)cc4)n3)c(C)nc2c1`, for which the inhibition was 21.8% (inactive).

For `COc1ccccc1C(=O)NCCn1cc(SCC(=O)NCc2ccco2)c2ccccc21`, the inhibition is 8.15% (inactive).

Regarding `CCc1ccc(-c2nnn(Cc3nc4ccccc4s3)n2)cc1`, the inhibition is -5.59% (inactive).

For `COc1ccc(-n2ncc3c(N4CCCc5ccccc54)ncnc32)cc1`, the inhibition is 58.1% (active).

For `CC[C@@H]1Cc2cc(O)ccc2C2=C1c1ccc(O)cc1C[C@H]2CC`, the inhibition is 77% (active).

Consider `Cc1ccc(-c2cc(=O)[nH]c(NCc3ccccc3)n2)cc1`, for which the inhibition was 9.23% (inactive).

For the compound `Cc1ccc(N/C=C/C(=O)c2ccccc2)cc1C`, the inhibition was 66.8% (active).

For the compound `COc1ccc(N/C=C(\C2OC(=O)c3ccccc32)[N+](=O)[O-])cc1` (centres undefined), the inhibition is 9.49% (inactive).

`O=C(Nc1cccc(S(=O)(=O)N2CCCCC2)c1)c1cncc(Br)c1`: the inhibition is 20.6% (inactive).

Take `CCOC(=O)CN(C)S(=O)(=O)c1ccc(-c2cc(C(=O)OC)sc2C(F)(F)F)cc1`: the inhibition was 0.95% (inactive).

As to `CCOc1ccc(NC(=O)c2ccc(NC(=O)CN3C(=O)C(=O)N(CC(C)C)C3=O)cc2)cc1`, the inhibition was -46.8% (inactive).

On to `COC[C@@H]1NS(=O)(=O)c2ccc(Br)cc2O[C@H]1c1ccccc1`, for which the inhibition is 6.78% (inactive).

Take `C/C(=N\NC(=O)c1ccc(C)cc1)C1C(=O)c2ccccc2C1=O`: the inhibition is -2.62% (inactive).

For `CCCCNC(=O)C[C@@H]1C[C@@]2(C(=O)OCC)CCC=C2N(Cc2ccco2)C1=O`, the inhibition was 11% (inactive).

With `CCCOc1ccc(F)cc1-c1cc(C(=O)NCc2ccc(F)cc2)[nH]n1`, the inhibition was 24.1% (inactive).

Regarding `Cc1nc2ccc(NC(=O)N3CCC(c4ccccc4)C3)cc2nc1C` (centres undefined), the inhibition was 0.79% (inactive).

On to `Oc1cccc2ccc(/C=C/c3ccc(Br)s3)nc12`, for which the inhibition was 57.6% (active).

On to `COc1ccc2nc(Nc3nc(-c4cc5ccccc5oc4=O)cs3)sc2c1`, for which the inhibition is 64.4% (active).

Regarding `COc1ccccc1CNc1nc(Nc2ccccc2Cl)c2sccc2n1`, the inhibition is 61.9% (active).

With `CC[C@@H]1CC2=C(C(=O)OC(C)(C)O2)[C@@H](CC)O1`, the inhibition was 1.77% (inactive).

With `Cc1nn(Cc2ccc(F)cc2)c(C)c1NC(=O)c1noc2c1CCc1ccccc1-2`, the inhibition was 60.1% (active).

As to `N/C(=N\OC(=O)c1ccc([N+](=O)[O-])cc1)c1ccccn1`, the inhibition was 77.4% (active).

In the case of `COc1ccc(-c2nn(C)c(=O)c3ccccc23)cc1CNC(=O)C1CCCCC1`, the inhibition is -37.6% (inactive).

On to `CN(C)/C=C/c1c(C#N)c(=O)ncn1Cc1ccccc1`, for which the inhibition is 1.93% (inactive).

For `COC(=O)CCNc1ccc2c(c1)OCCO2`, the inhibition was 93.8% (active).

Turning to `Cc1cccc(NC(=S)N2CCC(C(=O)c3ccc(F)cc3)CC2)c1`, the inhibition is -7.96% (inactive).

In the case of `COC(=O)[C@@]1(Cc2ccc(F)cc2)[C@H]2c3cc(C(=O)N(C)C)n(CCc4c[nH]c5ccc(OC)cc45)c3C[C@H]2CN1C(=O)c1ccccc1`, the inhibition was 34.5% (inactive).

For the compound `OCCCNc1nccc(-c2cc(Nc3cccc(Cl)c3)ncn2)n1`, the inhibition was 97.3% (active).

For the compound `CN1C(CC(=O)Nc2ccc(Br)cc2)c2ccccc2CC1(C)C` (centres undefined), the inhibition was 12.1% (inactive).

For the compound `Cc1cc(C)c(C)c(S(=O)(=O)Nc2cccnc2)c1C`, the inhibition was -12.5% (inactive).

Consider `COC(=O)c1ccc(Nc2ncnc3sccc23)cc1`, for which the inhibition was -10.3% (inactive).

Consider `Cc1cn(C2C=CC(CO)O2)c(=O)[nH]c1=O` (centres undefined), for which the inhibition is -1% (inactive).

`O=S1(=O)CC(N2CCN(CCO)CC2)CN1C1CCCC1` (centres undefined): the inhibition is 11.3% (inactive).

As to `CCCC(=O)Nc1ccc(C(=O)NCCCn2ccnc2)cc1`, the inhibition is -38.4% (inactive).

As for `CC(C)C(=O)N1CCC2(CC1)Oc1ccc(F)cc1C(=O)C21CC(c2ccccc2)=NO1` (centres undefined), the inhibition was -32.9% (inactive).

Regarding `O=C(Nc1ccn(Cc2ccccc2)n1)c1n[nH]c([N+](=O)[O-])c1Cl`, the inhibition was 73.8% (active).

`C=CCSc1nsc(NC(=O)Nc2cccc(C(C)=O)c2)n1`: the inhibition is 91% (active).

Regarding `CCCCCc1c(-c2cccc(Br)c2)ncn1CCc1ccccc1OC`, the inhibition is -2.04% (inactive).

As to `CSc1ccccc1NC(=O)Cc1ccc(Br)cc1`, the inhibition is 4.45% (inactive).

With `CCN1CCN(C(=O)CCN2C(=O)c3ccccc3C2=O)CC1`, the inhibition was -7.32% (inactive).

As for `O=C(CN1C(=O)CSC1=O)N1CCCC(Nc2ccc(F)cc2)C1` (centres undefined), the inhibition was 89.2% (active).

Take `COc1ccc(Nc2ncc(F)c(N3CCOCC3)n2)cc1`: the inhibition is 60.1% (active).

In the case of `CCN1CCN(c2sc(S(C)(=O)=O)nc2S(=O)(=O)c2ccc(Cl)cc2)CC1`, the inhibition is 31.6% (inactive).

For `OCC1(CO)CC2(C1)CC(CO)(CO)C2`, the inhibition is 15.3% (inactive).

Turning to `O=C(CNc1ccccc1N1CCCC1=O)Nc1cc(Cl)ccc1-n1cncn1`, the inhibition is 2.85% (inactive).

As to `CC(=O)c1ccc(S(=O)(=O)N(C)CCCC(=O)N(C)Cc2ccccc2F)cc1`, the inhibition was 13.5% (inactive).

Take `CS(=O)(=O)N(CC(=O)N1CCN(Cc2ccccc2)CC1)c1ccc2c(c1)OCCO2`: the inhibition was 14.7% (inactive).

In the case of `Cc1cccc(CCNC(=O)Cn2ncc3c([nH]c4ccc(C)cc43)c2=O)c1`, the inhibition is -15.4% (inactive).

For the compound `O=C1C2CCCN2C(=O)N1CCCCN1CCN(c2cccc(C(F)(F)F)c2)CC1` (centres undefined), the inhibition is -4.34% (inactive).

`O=C(C(c1ccccc1)c1ccccc1)N1CCN(CC(O)COc2ccccc2)CC1` (centres undefined): the inhibition is 3.97% (inactive).

Consider `O=[N+]([O-])c1ccc2oc(-c3cccc(O)c3)nc2c1`, for which the inhibition is 5.84% (inactive).

Consider `Cc1ccc(NC(=O)N2CCSc3ccccc32)cc1`, for which the inhibition is -12.4% (inactive).

For the compound `Cc1ccc2cc(C)c(N3CCN(c4ccc(F)cc4)CC3)nc2c1`, the inhibition was 8.39% (inactive).

Turning to `Cc1nnsc1C(=O)Nc1cccc(Cl)c1C`, the inhibition is -11.4% (inactive).

As to `CCc1ccc([C@@H]2CC(=O)[C@@H]3CN(S(=O)(=O)c4ccc(C)cc4)[C@H](c4ccc(Cl)cc4)C[C@@H]3N2S(=O)(=O)c2ccc(C)cc2)cc1`, the inhibition was -18.3% (inactive).

Turning to `CC1(C(=O)NS(=O)(=O)c2ccc(C#N)cc2)CCN1C(=O)c1ccc(C2CCCCC2)cc1` (centres undefined), the inhibition is 24.4% (inactive).

In the case of `O=C(Nc1ccccc1Cl)O/N=C(/c1ccccc1)c1ccccn1`, the inhibition is 60.2% (active).

In the case of `COc1cc(SC)ccc1C(=O)NNC(=O)C1COc2ccccc2O1` (centres undefined), the inhibition is -29.7% (inactive).

Consider `CCOc1ccc(NC(=O)CN(C)CC(=O)Nc2cccc(Cl)c2C)cc1OCC`, for which the inhibition is 5.07% (inactive).

In the case of `Cc1cc(C)nc(Nc2n[nH]c(-c3ccccc3N)n2)n1`, the inhibition was 53.5% (active).

Regarding `COC(=O)c1cccc(C(=O)N2CCCC(Nc3ccc4c(c3)OCCO4)C2)c1` (centres undefined), the inhibition was 13.2% (inactive).

In the case of `Cc1nccn1CCC1CCCCN1C(=O)CCc1nnc(-c2ccsc2)o1` (centres undefined), the inhibition is -14.9% (inactive).

With `O=C(NCCC1=CCCCC1)c1ccc(-n2cncn2)cc1`, the inhibition was -8.52% (inactive).

On to `COc1ccc(CNC(=O)c2c[nH]c3c(OC)cc(OC)cc3c2=O)cc1`, for which the inhibition is -46.6% (inactive).

In the case of `Cc1ccc(OCCCC(=O)N2CCOCC2)c(C)c1`, the inhibition is -41.6% (inactive).

Consider `CCOc1ccc(NS(=O)(=O)c2ccc(C(=O)NC3CCN(Cc4ccccc4)CC3)cc2)cc1`, for which the inhibition was 10.7% (inactive).

On to `Cc1cc(C)n2c(Nc3c(C)cccc3C)c(CCc3ccccc3)nc2n1`, for which the inhibition is -5.1% (inactive).

Take `Cn1ncc([N+](=O)[O-])c1C(=O)Nc1cc(Cl)ccc1Cl`: the inhibition is -23.8% (inactive).

With `COc1cccc2c(C)c(C(=O)O)[nH]c12`, the inhibition was 74.4% (active).

Regarding `COc1ccc(C(=NN)c2ccc(OC)cc2)cc1`, the inhibition was -20.6% (inactive).

With `CCOc1ccc(CN2CCNC(=O)C2CC(=O)NCCCC2CCCC2)cc1` (centres undefined), the inhibition was 7.15% (inactive).

As for `O=C(C[C@H]1C[C@H](C(=O)N2CCOCC2)[C@@]2(CCC3CCCC3)c3[nH]c4ccc(Cl)cc4c3CCN2C1=O)NCc1ccco1`, the inhibition was 32.8% (inactive).

As for `Cc1ccc(OCCCC(=O)Nc2ccc3c(c2)OCCO3)cc1`, the inhibition was 63.9% (active).

As to `Brc1ccc2nc(-c3ccccc3)c(Cc3ccccc3)n2c1`, the inhibition is -30.1% (inactive).

For `O=C(C1CCN(S(=O)(=O)c2ccc(Br)s2)CC1)N1CCN(c2ccccc2)CC1`, the inhibition is 35.1% (inactive).

In the case of `OCC1(Cc2ccccc2C(F)(F)F)CCN(Cc2ccncc2)CC1`, the inhibition is 14.4% (inactive).

Take `CC1Cc2ccccc2N1S(=O)(=O)c1c(N)n(C)c(=O)n(C)c1=O` (centres undefined): the inhibition was -4.11% (inactive).

With `Cn1c(SCC(=O)Nc2ccc(Cl)cc2)nc(O)cc1=O`, the inhibition was 80.5% (active).

Take `N#CC1=C(N)OC2=C(C(=O)CCC2)C1C1CC=CCC1` (centres undefined): the inhibition was 24.8% (inactive).

As to `O=C(NNC(=O)c1cccc(S(=O)(=O)Nc2ccc(Cl)cc2)c1)c1ccc(=O)[nH]c1`, the inhibition was 12.3% (inactive).

Regarding `O=C(Cc1ccc(S(=O)(=O)N2CCOCC2)s1)Nc1ccc(Br)c(C(F)(F)F)c1`, the inhibition is 17.8% (inactive).

`CN(C)S(=O)(=O)c1ccc(Oc2ccc(S(=O)(=O)N(C)C)cc2)cc1`: the inhibition is 6.23% (inactive).

For `COc1ccc(C(=O)Nc2cc(S(=O)(=O)N3CCCC3)ccc2Cl)cc1`, the inhibition is -16% (inactive).

For the compound `O=C(Nc1ccc2c(c1)OCO2)C1CC1(Cl)Cl` (centres undefined), the inhibition is -7.08% (inactive).

Regarding `COCc1ccc(C(=O)NC2CC(C)(C)Cc3c2cnn3-c2ccc(C)cc2)o1` (centres undefined), the inhibition is 3.46% (inactive).

In the case of `Cc1ccc(S(=O)(=O)N2CCC(=O)N([C@H](COCc3ccccc3)Cc3ccccc3)CC2)cc1`, the inhibition is 1.7% (inactive).

In the case of `Fc1ccc2nc(-c3ccccc3)nc(SCc3nnc(-c4ccccc4)o3)c2c1`, the inhibition was 1.42% (inactive).

The values are drawn from PubChem BioAssay AID1159606 (Sanford-Burnham Center for Chemical Genomics, 2016).
